Laboratory results published in PubChem BioAssay AID1159580 (chemical genetic matrix, 2015).
About 2,000 (36%) of roughly 5,500 compounds were called active. About 18% were inconclusive and are not listed. Rule as the data show it: active = normalized growth mostly below about 0.91 (no sharp cut-off); inconclusive = no clear call, values can overlap the other calls; inactive = mostly above about 0.92. Some of the results follow.

Test: chemical genetic growth profiling, strain panel (AID 1159580);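 also: tested at 20 µM; growth read once vehicle control cultures reached saturation at 30 °C; 1 = growth at the plate median or of vehicle wells; lower values mean less growth of the strain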
Settings: growth OD

Measured: normalized growth

COc1cc(NS(=O)(=O)c2ccc(N)cc2)nc(OC)n1
inactive: S. cerevisiae deletion strains, locus YJR066W, strain TOR1, active compounds read low 0.933 | S. cerevisiae deletion strains, locus YKL009W, strain mrt4, active compounds read low 0.985 | S. cerevisiae deletion strains, locus YKL068W, active compounds read low 0.984 | S. cerevisiae deletion strains, locus YKL085W, strain MDH1 (second series), active compounds read low 0.991 | S. cerevisiae deletion strains, locus YKL085W, strain MDH1, active compounds read low 0.991 | S. cerevisiae deletion strains, locus YKL160W, strain elf1, active compounds read low 0.969 | S. cerevisiae deletion strains, locus YKL190W, strain CNB1, active compounds read low 0.999 | S. cerevisiae deletion strains, locus YKR001C, strain vps1, active compounds read low 1 | S. cerevisiae deletion strains, locus YKR026C, strain gcn3, active compounds read low 0.973 | S. cerevisiae deletion strains, locus YKR091W, strain srl3, active compounds read low 0.982 | S. cerevisiae deletion strains, locus YLL001W, strain dnm1, active compounds read low 0.982 | S. cerevisiae deletion strains, locus YLL026W, active compounds read low 0.992 | S. cerevisiae deletion strains, locus YLL041C, strain sdh2, active compounds read low 0.992 | S. cerevisiae deletion strains, locus YLR027C, strain aat2, active compounds read low 0.988 | S. cerevisiae deletion strains, locus YLR039C, strain RIC1, active compounds read low 0.997 | S. cerevisiae deletion strains, locus YLR058C, strain SHM2, active compounds read low 0.982 | S. cerevisiae deletion strains, locus YLR102C, strain apc9, active compounds read low 0.985 | S. cerevisiae deletion strains, locus YLR113W, strain HOG1, active compounds read low 0.961 | S. cerevisiae deletion strains, locus YLR221C, strain rsa3, active compounds read low 0.986 | S. cerevisiae deletion strains, locus YLR258W, strain gsy2, active compounds read low 0.979 | S. cerevisiae deletion strains, locus YLR262C, strain YPT6 (second series), active compounds read low 0.952 | S. cerevisiae deletion strains, locus YLR262C, strain YPT6, active compounds read low 0.97 | S. cerevisiae deletion strains, locus YLR268W, strain sec22, active compounds read low 0.98 | S. cerevisiae deletion strains, locus YLR320W, strain mms22, active compounds read low 0.972 | S. cerevisiae deletion strains, locus YLR330W, strain CHS5, active compounds read low 0.984 | S. cerevisiae deletion strains, locus YLR342W, strain FKS1 (second series), active compounds read low 0.95 | S. cerevisiae deletion strains, locus YLR342W, strain FKS1, active compounds read low 0.986 | S. cerevisiae deletion strains, locus YLR357W, strain rsc2, active compounds read low 0.921 | S. cerevisiae deletion strains, locus YLR370C, strain arc18, active compounds read low 0.977 | S. cerevisiae deletion strains, locus YLR371W, strain rom2, active compounds read low 0.982 | S. cerevisiae deletion strains, locus YLR384C, strain iki3, active compounds read low 0.97 | S. cerevisiae deletion strains, locus YLR418C, strain cdc73, active compounds read low 0.969 | S. cerevisiae deletion strains, locus YML016C, strain PPZ1, active compounds read low 0.983 | S. cerevisiae deletion strains, locus YML032C, strain rad52, active compounds read low 0.983 | S. cerevisiae deletion strains, locus YML120C, strain ndi1, active compounds read low 0.972 | S. cerevisiae deletion strains, locus YML124C, strain tub3, active compounds read low 0.988 | S. cerevisiae deletion strains, locus YMR058W, strain fet3, active compounds read low 0.996 | S. cerevisiae deletion strains, locus YMR078C, strain ctf18, active compounds read low 0.984 | S. cerevisiae deletion strains, locus YMR125W, strain sto1, active compounds read low 0.978 | S. cerevisiae deletion strains, locus YMR129W, active compounds read low 0.983 | S. cerevisiae deletion strains, locus YMR205C, strain PFK2, active compounds read low 0.971 | S. cerevisiae deletion strains, locus YMR223W, strain ubp8, active compounds read low 0.987 | S. cerevisiae deletion strains, locus YMR231W, strain pep5, active compounds read low 0.982 | S. cerevisiae deletion strains, locus YMR307W, strain GAS1, active compounds read low 0.933 | S. cerevisiae deletion strains, locus YNL067W, strain RPL9B, active compounds read low 1.01 | S. cerevisiae deletion strains, locus YNL071W, strain lat1, active compounds read low 0.975 | S. cerevisiae deletion strains, locus YNL153C, strain GIM3, active compounds read low 1.04 | S. cerevisiae deletion strains, locus YNL183C, strain NPR1, active compounds read low 0.943 | S. cerevisiae deletion strains, locus YNL209W, strain ssb2, active compounds read low 0.97 | S. cerevisiae deletion strains, locus YNL233W, strain BNI4, active compounds read low 1 | S. cerevisiae deletion strains, locus YNL248C, strain rpa49, active compounds read low 0.969 | S. cerevisiae deletion strains, locus YNL250W, strain rad50, active compounds read low 0.988 | S. cerevisiae deletion strains, locus YNL271C, strain bni1, active compounds read low 0.978 | S. cerevisiae deletion strains, locus YNL298W, strain CLA4, active compounds read low 0.962 | S. cerevisiae deletion strains, locus YNL307C, strain MCK1, active compounds read low 0.981 | S. cerevisiae deletion strains, locus YNL322C, strain KRE1 (second series), active compounds read low 0.976 | S. cerevisiae deletion strains, locus YNL322C, strain KRE1, active compounds read low 0.996 | S. cerevisiae deletion strains, locus YNR049C, strain mso1, active compounds read low 0.979 | S. cerevisiae deletion strains, locus YNR052C, strain pop2, active compounds read low 0.986 | S. cerevisiae deletion strains, locus YOL006C, strain TOP1, active compounds read low 1.05 | S. cerevisiae deletion strains, locus YOL012C, strain htz1 0.758 | S. cerevisiae deletion strains, locus YOL147C, strain pex11, active compounds read low 0.978 | S. cerevisiae deletion strains, locus YOR001W, strain rrp6, active compounds read low 0.988 | S. cerevisiae deletion strains, locus YOR061W, strain CKA2, active compounds read low 0.977 | S. cerevisiae deletion strains, locus YOR069W, strain VPS5, active compounds read low 0.985 | S. cerevisiae deletion strains, locus YOR070C, strain gyp1, active compounds read low 0.981 | S. cerevisiae deletion strains, locus YOR080W, strain dia2, active compounds read low 0.966 | S. cerevisiae deletion strains, locus YOR083W, strain WHI5, active compounds read low 0.981 | S. cerevisiae deletion strains, locus YOR106W, strain vam3, active compounds read low 0.977 | S. cerevisiae deletion strains, locus YOR136W, strain idh2, active compounds read low 0.991 | S. cerevisiae deletion strains, locus YOR144C, strain elg1, active compounds read low 0.992 | S. cerevisiae deletion strains, locus YOR184W, strain ser1, active compounds read low 0.991 | S. cerevisiae deletion strains, locus YOR231W, strain MKK1, active compounds read low 0.968 | S. cerevisiae deletion strains, locus YOR265W, strain rbl2, active compounds read low 0.992 | S. cerevisiae deletion strains, locus YOR270C, strain vph1, active compounds read low 0.965 | S. cerevisiae deletion strains, locus YOR290C, strain snf2, active compounds read low 0.991 | S. cerevisiae deletion strains, locus YOR316C, strain cot1, active compounds read low 0.988 | S. cerevisiae deletion strains, locus YPL051W, strain arl3, active compounds read low 0.973 | S. cerevisiae deletion strains, locus YPL055C, strain LGE1, active compounds read low 1.03 | S. cerevisiae deletion strains, locus YPL078C, strain atp4, active compounds read low 0.965 | S. cerevisiae deletion strains, locus YPL106C, strain sse1, active compounds read low 0.976 | S. cerevisiae deletion strains, locus YPL240C, strain hsp82, active compounds read low 0.98 | S. cerevisiae deletion strains, locus YPL241C, strain CIN2, active compounds read low 0.994 | S. cerevisiae deletion strains, locus YPL256C, strain CLN2, active compounds read low 0.966 | S. cerevisiae deletion strains, locus YPR119W, strain clb2, active compounds read low 0.989 | S. cerevisiae deletion strains, locus YPR141C, strain kar3, active compounds read low 0.982 | S. cerevisiae deletion strains, locus YPR163C, strain tif3, active compounds read low 0.973 | S. cerevisiae deletion strains, locus YPR167C, strain met16, active compounds read low 0.986 | S. cerevisiae deletion strains, strain wtn01, active compounds read low 0.981 | S. cerevisiae strains, strain wild type, active compounds read low 0.991
